Screening data deposited in PubChem BioAssay by several laboratories.
SMARCA2 act: SMARCA2 function activation, primary screen | MG213 cells, MMTV-luciferase reporter, dexamethasone, overnight | hit rate 1% among 370,000 | activation, % at 9.1 µM; in the data active = activation above about 7.8%;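 also: 0% = vehicle wells and 100% = reference activator wells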
ALR inh: inhibitors of human sulfhydryl oxidase ALR | P55789 | purified ALR, DTT oxidation, H2O2 HRP-luminol luminescence | inhibition, % (concentration not given with the values) | hit rate 3.8% among 290,000 | AID 485317;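 active = mean replicate inhibition above about 79%, with every replicate also reaching it, limit read from the data; inconclusive = only one of the two criteria met; inactive = mean below limit and not every replicate reaching it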
MIN6 prolif: inducers of beta-cell replication in MIN6 cells. AID 2380. proliferation, % at 10 µM. MIN6 cells proliferation, ATPlite luminescence, 48 h; cells starved in 0.2% serum; 100% = growth in 10% serum. hit rate 0.29% among 330,000;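 active = compounds whose signal lies at least 3.5 SD above the mean of all wells on their plate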;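 also: 0% = DMSO-treated cells in low-serum medium and 100% = 10% serum control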
JMJD2C inh: blocks human GASC-1 demethylase activity; GST-JMJD2C(1-420) H3K9me3 demethylation, DELFIA europium; AID 2099; inhibition, % at 2.35 µM; hit rate 0.069% among 330,000;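 active = more than half of a compound's replicate wells show inhibition beyond 50%, single wells judged on their own value; inconclusive = some, but no more than half, of replicates pass 50% inhibition; inactive = no replicate passes 50% inhibition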;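 also: signal counts dimethyl H3K9 product captured on neutravidin plate; 0% = median of DMSO wells and 100% = 0.3 times that DMSO median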
Target sequence (Q9H3R0 1-420 limits assumed): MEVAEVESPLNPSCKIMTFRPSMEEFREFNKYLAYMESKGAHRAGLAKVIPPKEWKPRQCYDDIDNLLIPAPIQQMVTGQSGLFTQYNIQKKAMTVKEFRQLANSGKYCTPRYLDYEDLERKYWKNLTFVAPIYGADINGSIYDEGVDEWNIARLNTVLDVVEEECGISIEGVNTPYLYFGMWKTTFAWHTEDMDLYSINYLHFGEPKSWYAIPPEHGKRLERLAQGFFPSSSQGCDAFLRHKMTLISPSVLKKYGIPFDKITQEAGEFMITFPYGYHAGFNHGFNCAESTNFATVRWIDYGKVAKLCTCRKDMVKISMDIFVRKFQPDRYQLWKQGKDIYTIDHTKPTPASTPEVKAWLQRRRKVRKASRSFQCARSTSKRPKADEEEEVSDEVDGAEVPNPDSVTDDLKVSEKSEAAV
PfM18AAP inh-1: PfM18AAP enzyme inhibition. recombinant PfM18AAP, H-Glu-NHMec fluorogenic cleavage. inhibition, % at 7.35 µM. hit rate 1.2% among 290,000. AID 1822;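 active = inhibition above the campaign mean inhibition over all tested compounds plus 3 SD, cut at about 28% in these data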;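 also: 0% = plate median of test compound wells and 100% = 2 mM ZnCl2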
Granule exo inh: blocks lytic granule exocytosis; inhibition, % at 10 µM; TALL-104 LAMP-1 surface exposure, flow cytometry; cells stimulated with thapsigargin and PMA; hit rate 0.66% among 360,000;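 active = inhibition above about 55%, limit read from the data; inconclusive = no clear call, values can overlap the other calls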
PfM18AAP inh-2: PfM18AAP inhibition, confirmation. inhibition, % at 7.35 µM. hit rate 28% among 2,400. recombinant PfM18AAP, H-Glu-NHMec fluorogenic cleavage. shares compounds with PfM18AAP inh-1;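 active = mean inhibition over replicate wells above the hit cutoff set for the earlier primary screen, cut at about 29% in these data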;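 also: 0% = median of test compound wells and 100% = 2 mM ZnCl2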
CTSL1 confirm: counter-screen for PFM18AAP inhibitors: confirmation of human cathepsin L inhibitors | shares compounds with PfM18AAP inh-1 | purified cathepsin L1, Z-Leu-Arg-MCA fluorescence | inhibition, % at 5.96 µM | 2,400 tested, under 10 active | AID 2178;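 active = average inhibition across replicates above the hit cutoff set in the earlier primary screen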;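 also: 0% = median of test compound wells and 100% = Z-Phe-Ala-diazomethylketone 1 µM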
Target sequence (P07711 whole entry, looked up): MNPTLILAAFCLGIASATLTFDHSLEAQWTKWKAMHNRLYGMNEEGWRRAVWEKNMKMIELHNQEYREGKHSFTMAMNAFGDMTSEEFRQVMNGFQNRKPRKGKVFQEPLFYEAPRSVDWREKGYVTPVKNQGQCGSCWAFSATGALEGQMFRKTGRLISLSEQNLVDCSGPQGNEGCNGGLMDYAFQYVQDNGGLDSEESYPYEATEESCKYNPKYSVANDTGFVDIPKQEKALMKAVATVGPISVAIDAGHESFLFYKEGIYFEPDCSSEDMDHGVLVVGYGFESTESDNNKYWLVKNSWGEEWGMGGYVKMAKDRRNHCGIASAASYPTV
* = called active by the depositor; ? = inconclusive; · = not tested or not shown. A selection: hits, their analogues and other compounds. The true share with any hit is near 5.4%.

SMILES | SMARCA2 act | ALR inh | MIN6 prolif | JMJD2C inh | PfM18AAP inh-1 | Granule exo inh | PfM18AAP inh-2 | CTSL1 confirm
CCN(CCCNC(=O)C1CCC(=O)N1Cc1ccc(C)cc1)c1cccc(C)c1 (configuration not stated) | 1.3 | 99.3* | -3.9 | 1.7 | 54.0* | 23.6 | -16.9 | 4.4
N#Cc1c(NC(=O)c2ccc(Cn3cc(Br)cn3)o2)sc2c1CCCCC2 | 2.4 | -7.2 | -7.5 | -0.7 | 2.8 | 7.3 | · | ·
COc1cc(/C=N/NC(=O)CC2C(=O)NN=C2C)ccc1O (configuration not stated) | 1.3 | · | -2.7 | -4.7 | 0.6 | 7.4 | · | ·
CN(Cc1ccccc1F)C(=O)C1C2C=CC3(CN(Cc4ccccc4)C(=O)C13)O2 (configuration not stated) | -2.2 | · | · | · | · | · | · | ·
COc1ccc(S(=O)(=O)Nc2ccc(O)c(Sc3ncn[nH]3)c2)cc1 | -2.8 | · | -2.5 | 4.7 | 53.9* | -0.7 | 40.5* | 1.8
O=C(N/N=C/c1ccc(O)c(O)c1O)/C(=C/c1ccc([N+](=O)[O-])cc1)NC(=O)c1ccccc1 | -4.5 | 90.7* | -5.4 | -4.5 | 54.0* | -2.0 | 33.9* | -2.2
COc1ccc(NC(=O)/C(C#N)=C/c2ccc[nH]2)c(OC)c1 | 1.6 | -3.5 | 3.8 | -0.6 | 3.6 | -0.1 | · | ·
CC(=O)Nc1ccc(-c2ccnc3c2CC(C)(C(=O)NCc2ccc(N4CCN(C)CC4)cc2)O3)cc1 (configuration not stated) | -4.2 | · | · | · | · | 0.7 | · | ·
COC(=O)C[C@@H]1CC[C@H](NC(=O)Nc2cccc(F)c2)[C@@H](CO)O1 | -2.5 | · | · | · | · | -6.3 | · | ·
S=c1nc(C2CCCCC2)n(-c2ccccc2)[nH]1 | 2.5 | 2.8 | 0.8 | -0.4 | 34.7* | 1.8 | 2.8 | -3.7
CC(C)C[C@@H]1COc2cccc(NCCO)c2S(=O)(=O)N1 | -3.1 | · | · | · | · | · | · | ·
CC(COc1cc(F)cc(C#N)c1)CN1CCC(C(O)(c2ccccc2)c2ccccc2)CC1 (configuration not stated) | -4.9 | · | · | · | · | · | · | ·
O=C1NN(c2ccccc2)C(=O)/C1=C\c1coc2ccc(O)cc2c1=O | 2.0 | 99.3* | -5.3 | -6.0 | 36.6* | 0.9 | -3.9 | -6.3
Cc1ccc(CSc2nnc(-c3cc(-c4ccc(F)cc4)n[nH]3)n2N)cc1 | -6.2 | · | · | · | · | · | · | ·
O=C(NNc1cccc([N+](=O)[O-])c1)/C(=C\c1cccnc1)NC(=O)c1ccccc1 | -1.8 | 99.3* | 1.5 | 1.2 | 46.2* | -2.9 | 10.3 | 1.4
Cc1ccc2sc(NNC(=O)C3COc4ccccc4O3)nc2c1C (configuration not stated) | -2.9 | 47.1 | -5.5 | · | 40.6* | 6.2 | 2.6 | 2.8
C[C@@H]1O[C@@H](Oc2c(-c3cc(O)c(O)c(O)c3)oc3cc(O)cc(O)c3c2=O)[C@H](O)[C@H](O)[C@H]1O | -0.7 | 99.5* | -6.9 | -24.3 | 46.5* | -8.4 | 11.5 | -1.1
O=C(NCc1ccccc1)C1Cc2c(-c3ccc(Cl)cc3)ccnc2O1 (configuration not stated) | 1.3 | · | · | · | · | -2.5 | · | ·
O=C(CCC1CCN(C(=O)Cc2c(F)cccc2F)CC1)NC1CC1 | 2.4 | -11.8 | -1.4 | -6.0 | 9.6 | -1.2 | · | ·
COc1cccc(OC)c1OCc1cc(C2C3CCCC=C3C(C#N)=C(N)C2(C#N)C#N)c(C)cc1C (configuration not stated) | -2.1 | -4.4 | -3.4 | -1.4 | 36.2* | 3.2 | -53.7 | -4.3
NC(=O)C1=CN([C@@H]2O[C@H](COP(=O)(O)OP(=O)(O)OC[C@H]3O[C@@H](n4cnc5c(N)ncnc54)[C@H](O)[C@@H]3O)[C@@H](O)[C@H]2O)C=CC1 | -3.5 | · | · | · | · | · | · | ·
CCCS(=O)(=O)N1CCC(C(=O)NCCCN(CC)c2cccc(C)c2)CC1 | 1.0 | 15.8 | -3.8 | 24.1 | 39.9* | 1.2 | -15.0 | -0.1
CC(=O)Nc1cccc(NC(=O)c2ccccc2OCc2c(C)noc2C)c1 | -2.4 | -9.2 | 2.4 | 16.1 | · | -0.8 | · | ·
CCc1nc2ccc(C(=O)Nc3ccc4c(c3)OCC(=O)N4)cn2c1N(CC)Cc1cccc(Br)c1 | 0.6 | · | · | · | · | -5.6 | · | ·
CCN1CCN(c2ccc(NC(=O)c3cccc(OCc4ccccc4)c3)cc2)CC1 | 3.9 | 6.9 | -6.1 | -2.9 | 5.5 | 23.2 | · | ·
SMILES | SMARCA2 act | ALR inh | MIN6 prolif | JMJD2C inh | PfM18AAP inh-1 | Granule exo inh | PfM18AAP inh-2 | CTSL1 confirm
CCn1c(CSc2nc3ccccc3s2)nnc1SCC(=O)c1ccc(O)c(O)c1 | -1.5 | 98.0* | -3.2 | -24.9 | 48.6* | 5.0 | 29.6* | 0.7
Cc1cc(C)cc(OCC(=O)Nc2nc(-c3cccnc3)cs2)c1 | 0.3 | 0.6 | -1.1 | -1.7 | 44.4* | -3.0 | -2.5 | -3.9
COc1cccc(C2CC(c3ccccc3)Nc3nc(N)nn32)c1 (configuration not stated) | -2.5 | 1.5 | -3.0 | 2.1 | 2.9 | -0.3 | · | ·
O=C(O)c1cn[nH]c1-n1cnnn1 | -4.3 | -15.7 | 0.5 | 4.6 | 65.0* | -2.7 | 64.6* | -6.1
CCOc1ccccc1/C=N/NC(=O)Cc1csc(Nc2cccc(C(F)(F)F)c2)n1 | -0.9 | -17.4 | -4.9 | 11.5 | 1.9 | -3.2 | · | ·
CCN(CCCNC(=O)CN1C(=O)COc2ccccc21)c1cccc(C)c1 | -4.4 | 99.4* | -2.8 | 6.8 | 49.2* | 1.1 | -12.3 | 1.8
Cc1cccc(C)c1-n1nnnc1C1(C)Cn2nccc2C(=O)N1Cc1ccc(F)cc1 (configuration not stated) | -0.4 | · | · | · | · | · | · | ·
Cc1ccccc1CN1CCCCC(NC(=O)Nc2cccc([N+](=O)[O-])c2)C1=O (configuration not stated) | -1.2 | · | · | · | · | · | · | ·
Nc1nnc(SCC(=O)c2ccccc2)s1 | 3.3 | 5.3 | 0.9 | -2.0 | 14.7 | -2.9 | · | ·
Oc1ccc(-c2csc(-c3ccccc3)n2)cc1O | -2.4 | 98.9* | -3.7 | -2.8 | 55.2* | -2.9 | 59.7* | 6.5
Oc1ccccc1N1CCN(c2ncccn2)CC1 | -2.4 | 99.0* | -1.3 | · | 42.1* | 11.6 | -19.5 | 2.9
C[C@H](c1ccccc1)N1C[C@@H](COCc2ccccc2)Oc2cc(N3CC[C@H](N(C)C)C3)ccc2S1(=O)=O | 1.0 | · | · | · | · | 53.4 | · | ·
CCOc1ccc2c(c1)S/C(=C\c1cccs1)C(=O)N2 | 3.3 | -4.2 | -2.0 | 4.3 | 34.3* | -1.4 | -33.5 | -1.4
C=CCn1c(COc2ccc(C)cc2)nnc1SCC(=O)c1ccc(-c2ccccc2)cc1 | -5.4 | · | · | · | · | · | · | ·
Cn1c(N)c(C(=O)N/N=C/c2ccccc2)sc1=S | -0.6 | 22.0 | -2.9 | -8.1 | 33.5* | 13.0 | -34.8 | 1.9
Cc1cc(=O)[nH]c(N/N=C/c2ccc(O)c(O)c2)n1 | -1.6 | 99.4* | -1.0 | -1.1 | 45.0* | 8.9 | 21.3 | 8.0
CC1CC(C)CN(S(=O)(=O)c2ccc(NN)nc2)C1 (configuration not stated) | -1.0 | · | -4.6 | -1.6 | 45.9* | -2.8 | 33.4* | 0.7
CN1C(=O)c2cc(NC(=O)Nc3ccccc3)ccc2OC[C@H]2O[C@@H](CC(=O)Nc3cc(F)ccc3F)CC[C@@H]21 | -1.9 | · | · | · | · | · | · | ·
COc1cc(/C=C(\C#N)C(=O)c2c[nH]c3ccccc23)cc(OC)c1O | -2.3 | 99.4* | -0.6 | 13.0 | 36.2* | -0.5 | 7.0 | 2.5
